The supplement of paper PMC11732987, “Enantioselective OTUD7B fragment discovery through chemoproteomics screening and high-throughput optimisation” (Communications Chemistry, 2025)
A number with no mark means an inactive call.

Columns and labels:
Test in all cases: log2 ratio of Biotin-Ahx-Ub-VS probe labelling (fragment/DMSO); higher = less target engagement (more negative = stronger competition), active = hit call of the paper (q ≤ 0.05, log2 ratio ≤ -1)
Conditions in all cases: compound concentration: 200 uM; treatment time: 3 h
USP9X = USP9X (UniProt Q93008)
Procedure, shortened: (§1)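 HEK293T lysate (495 µg per sample, in Tris/CHAPS/IGEPAL buffer with protease inhibitors) was exposed in triplicate for 3 h to fragment at 200 µM or to vehicle, then to Biotin-Ahx-Ub-VS at 0.5 µM final for 1 h. Labelled DUBs were enriched on NeutrAvidin, digested with LysC and trypsin, and analysed by diaPASEF LC-MS/MS. Spectronaut label-free quantities were normalised to the global median, and values are average log2 ratios of fragment over vehicle from an unpaired t-test. Only proteins with ≥2 unique peptides were used.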

UniProt O00487 = biological target: UniProt O00487
Procedure, shortened: as §1

UniProt O00507 = biological target: UniProt O00507
Procedure, shortened: as §1

UniProt P51784 = biological target: UniProt P51784
Procedure, shortened: as §1

UniProt Q5T2D3 = biological target: T1, UniProt Q5T2D3
T1 sequence (whole entry): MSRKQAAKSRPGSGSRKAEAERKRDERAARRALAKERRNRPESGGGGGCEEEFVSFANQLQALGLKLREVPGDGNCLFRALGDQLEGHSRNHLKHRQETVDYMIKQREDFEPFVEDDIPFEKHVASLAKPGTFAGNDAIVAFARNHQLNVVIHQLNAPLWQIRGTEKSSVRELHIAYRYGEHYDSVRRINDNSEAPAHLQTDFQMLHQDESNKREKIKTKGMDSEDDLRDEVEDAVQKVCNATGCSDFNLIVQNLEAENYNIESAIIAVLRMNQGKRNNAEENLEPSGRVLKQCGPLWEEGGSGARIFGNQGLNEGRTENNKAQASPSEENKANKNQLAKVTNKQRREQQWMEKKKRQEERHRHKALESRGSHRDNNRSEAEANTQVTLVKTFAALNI
Procedure, shortened: as §1

UniProt Q8TE49 = biological target: T2, UniProt Q8TE49
T2 sequence (whole entry): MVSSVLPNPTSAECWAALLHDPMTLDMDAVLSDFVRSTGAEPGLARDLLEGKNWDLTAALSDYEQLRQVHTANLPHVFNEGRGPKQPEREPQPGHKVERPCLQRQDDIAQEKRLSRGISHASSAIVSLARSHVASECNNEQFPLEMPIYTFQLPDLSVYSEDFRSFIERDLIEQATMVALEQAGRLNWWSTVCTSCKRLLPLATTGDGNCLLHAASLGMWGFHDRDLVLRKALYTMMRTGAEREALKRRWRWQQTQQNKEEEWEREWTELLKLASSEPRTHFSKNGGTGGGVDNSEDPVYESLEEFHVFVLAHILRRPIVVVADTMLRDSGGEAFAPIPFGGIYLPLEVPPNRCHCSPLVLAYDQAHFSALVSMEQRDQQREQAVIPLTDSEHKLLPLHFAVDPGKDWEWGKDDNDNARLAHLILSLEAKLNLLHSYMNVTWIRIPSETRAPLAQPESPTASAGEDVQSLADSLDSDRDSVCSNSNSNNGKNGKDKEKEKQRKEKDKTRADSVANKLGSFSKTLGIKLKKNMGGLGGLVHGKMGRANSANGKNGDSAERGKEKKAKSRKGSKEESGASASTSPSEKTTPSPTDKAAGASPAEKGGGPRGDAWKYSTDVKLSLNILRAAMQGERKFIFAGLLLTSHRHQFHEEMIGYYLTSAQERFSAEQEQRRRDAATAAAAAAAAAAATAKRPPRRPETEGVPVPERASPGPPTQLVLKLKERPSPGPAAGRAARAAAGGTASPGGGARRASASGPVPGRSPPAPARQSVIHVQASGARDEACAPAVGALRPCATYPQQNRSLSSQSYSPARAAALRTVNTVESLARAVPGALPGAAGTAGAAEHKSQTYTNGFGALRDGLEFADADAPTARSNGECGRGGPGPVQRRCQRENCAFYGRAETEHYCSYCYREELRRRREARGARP
Procedure, shortened: as §1

UniProt Q9P2H5 = biological target: T3, UniProt Q9P2H5
T3 sequence (whole entry): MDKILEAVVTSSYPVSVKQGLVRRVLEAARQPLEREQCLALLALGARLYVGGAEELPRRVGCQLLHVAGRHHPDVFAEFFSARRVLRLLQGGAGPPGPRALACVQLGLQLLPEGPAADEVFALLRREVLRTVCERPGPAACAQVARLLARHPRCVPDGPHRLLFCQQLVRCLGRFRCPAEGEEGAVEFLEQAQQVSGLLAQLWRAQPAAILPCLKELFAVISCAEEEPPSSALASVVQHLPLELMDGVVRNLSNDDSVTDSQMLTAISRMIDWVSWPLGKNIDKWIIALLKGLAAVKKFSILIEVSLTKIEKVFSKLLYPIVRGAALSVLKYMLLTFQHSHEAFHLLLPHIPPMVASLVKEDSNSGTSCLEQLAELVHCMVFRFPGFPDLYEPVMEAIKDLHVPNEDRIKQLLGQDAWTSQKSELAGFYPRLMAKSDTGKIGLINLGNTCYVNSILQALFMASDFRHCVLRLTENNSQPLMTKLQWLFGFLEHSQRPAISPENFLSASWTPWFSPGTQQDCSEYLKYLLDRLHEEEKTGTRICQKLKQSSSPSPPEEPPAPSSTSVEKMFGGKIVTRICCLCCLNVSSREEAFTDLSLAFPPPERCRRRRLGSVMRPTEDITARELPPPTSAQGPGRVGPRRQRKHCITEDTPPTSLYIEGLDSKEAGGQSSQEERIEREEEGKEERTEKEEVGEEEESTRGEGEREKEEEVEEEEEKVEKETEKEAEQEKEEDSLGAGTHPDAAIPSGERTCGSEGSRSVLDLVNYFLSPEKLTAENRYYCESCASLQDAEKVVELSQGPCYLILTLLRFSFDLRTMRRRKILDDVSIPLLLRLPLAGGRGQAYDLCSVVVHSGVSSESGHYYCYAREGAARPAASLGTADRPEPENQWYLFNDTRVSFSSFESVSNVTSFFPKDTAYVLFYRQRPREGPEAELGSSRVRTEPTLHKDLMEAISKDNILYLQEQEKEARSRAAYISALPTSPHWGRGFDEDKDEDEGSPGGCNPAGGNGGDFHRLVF
Procedure, shortened: as §1

UniProt Q9UGI0 = biological target: T4, UniProt Q9UGI0
T4 sequence (whole entry): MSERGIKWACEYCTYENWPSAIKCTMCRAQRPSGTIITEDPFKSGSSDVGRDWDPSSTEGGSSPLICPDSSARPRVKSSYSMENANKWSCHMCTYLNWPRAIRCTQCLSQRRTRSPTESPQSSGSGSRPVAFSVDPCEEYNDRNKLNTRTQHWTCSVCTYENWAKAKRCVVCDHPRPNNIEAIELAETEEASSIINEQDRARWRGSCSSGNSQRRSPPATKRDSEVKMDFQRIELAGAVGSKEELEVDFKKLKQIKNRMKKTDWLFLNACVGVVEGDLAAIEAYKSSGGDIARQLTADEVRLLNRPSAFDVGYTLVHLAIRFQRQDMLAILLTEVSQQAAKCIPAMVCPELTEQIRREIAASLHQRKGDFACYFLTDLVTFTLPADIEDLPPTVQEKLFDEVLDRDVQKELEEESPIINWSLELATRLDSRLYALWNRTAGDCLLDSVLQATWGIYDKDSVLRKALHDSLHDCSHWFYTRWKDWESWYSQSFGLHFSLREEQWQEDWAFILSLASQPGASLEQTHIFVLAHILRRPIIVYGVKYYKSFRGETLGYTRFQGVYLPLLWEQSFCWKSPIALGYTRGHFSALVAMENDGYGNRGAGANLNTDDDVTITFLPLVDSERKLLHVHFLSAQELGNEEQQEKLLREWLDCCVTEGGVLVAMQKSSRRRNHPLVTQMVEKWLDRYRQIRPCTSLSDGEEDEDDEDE
Procedure, shortened: as §1

YOD1 = biological target: T5, YOD1 (UniProt Q5VVQ6)
T5 sequence (whole entry): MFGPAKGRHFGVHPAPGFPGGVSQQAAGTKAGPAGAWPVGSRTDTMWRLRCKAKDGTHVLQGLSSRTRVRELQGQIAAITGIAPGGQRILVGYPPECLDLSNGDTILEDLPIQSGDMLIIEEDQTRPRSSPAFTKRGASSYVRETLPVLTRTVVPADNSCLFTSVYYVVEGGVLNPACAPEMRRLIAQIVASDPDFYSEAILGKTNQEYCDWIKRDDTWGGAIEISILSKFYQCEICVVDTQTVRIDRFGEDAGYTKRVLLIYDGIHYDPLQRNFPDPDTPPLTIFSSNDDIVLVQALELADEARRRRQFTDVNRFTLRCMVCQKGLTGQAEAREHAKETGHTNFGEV
Procedure, shortened: as §1

Sequence of UniProt O00487 (O00487 whole entry): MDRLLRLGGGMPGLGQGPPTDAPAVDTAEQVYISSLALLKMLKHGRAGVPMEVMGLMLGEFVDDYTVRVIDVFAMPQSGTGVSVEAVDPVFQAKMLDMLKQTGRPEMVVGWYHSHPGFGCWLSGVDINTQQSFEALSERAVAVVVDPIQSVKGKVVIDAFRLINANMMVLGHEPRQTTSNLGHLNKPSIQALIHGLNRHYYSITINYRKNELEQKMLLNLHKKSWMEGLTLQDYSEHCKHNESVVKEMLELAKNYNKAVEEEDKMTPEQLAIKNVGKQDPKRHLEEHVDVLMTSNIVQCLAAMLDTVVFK
Sequence of UniProt P51784 (P51784 whole entry): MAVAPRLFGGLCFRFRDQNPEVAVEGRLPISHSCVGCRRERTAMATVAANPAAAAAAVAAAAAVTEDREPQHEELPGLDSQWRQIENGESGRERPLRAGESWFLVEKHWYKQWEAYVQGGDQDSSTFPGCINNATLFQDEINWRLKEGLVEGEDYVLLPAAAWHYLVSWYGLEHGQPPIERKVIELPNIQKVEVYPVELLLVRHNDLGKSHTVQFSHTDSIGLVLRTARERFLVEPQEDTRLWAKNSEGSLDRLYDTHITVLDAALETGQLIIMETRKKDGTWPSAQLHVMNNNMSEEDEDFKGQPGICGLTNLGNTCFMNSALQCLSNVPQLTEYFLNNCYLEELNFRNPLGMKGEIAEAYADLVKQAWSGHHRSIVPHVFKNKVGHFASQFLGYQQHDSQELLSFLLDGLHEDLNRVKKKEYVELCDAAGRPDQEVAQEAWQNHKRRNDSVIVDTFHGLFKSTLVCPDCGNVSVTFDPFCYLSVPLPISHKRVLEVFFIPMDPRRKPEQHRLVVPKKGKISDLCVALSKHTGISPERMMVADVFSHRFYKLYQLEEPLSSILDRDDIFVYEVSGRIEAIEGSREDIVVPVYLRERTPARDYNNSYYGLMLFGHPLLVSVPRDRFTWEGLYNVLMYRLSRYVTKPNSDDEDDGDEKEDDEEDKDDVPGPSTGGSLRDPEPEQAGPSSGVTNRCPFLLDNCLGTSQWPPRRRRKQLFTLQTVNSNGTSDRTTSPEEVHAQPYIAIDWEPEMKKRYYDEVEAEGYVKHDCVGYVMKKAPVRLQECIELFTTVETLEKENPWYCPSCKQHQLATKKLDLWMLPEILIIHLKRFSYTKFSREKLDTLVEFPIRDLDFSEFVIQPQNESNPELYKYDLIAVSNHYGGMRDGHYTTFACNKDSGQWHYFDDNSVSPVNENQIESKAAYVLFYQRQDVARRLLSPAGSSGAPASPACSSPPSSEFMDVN
Sequence of USP9X (Q93008 whole entry, the tested form may be a part): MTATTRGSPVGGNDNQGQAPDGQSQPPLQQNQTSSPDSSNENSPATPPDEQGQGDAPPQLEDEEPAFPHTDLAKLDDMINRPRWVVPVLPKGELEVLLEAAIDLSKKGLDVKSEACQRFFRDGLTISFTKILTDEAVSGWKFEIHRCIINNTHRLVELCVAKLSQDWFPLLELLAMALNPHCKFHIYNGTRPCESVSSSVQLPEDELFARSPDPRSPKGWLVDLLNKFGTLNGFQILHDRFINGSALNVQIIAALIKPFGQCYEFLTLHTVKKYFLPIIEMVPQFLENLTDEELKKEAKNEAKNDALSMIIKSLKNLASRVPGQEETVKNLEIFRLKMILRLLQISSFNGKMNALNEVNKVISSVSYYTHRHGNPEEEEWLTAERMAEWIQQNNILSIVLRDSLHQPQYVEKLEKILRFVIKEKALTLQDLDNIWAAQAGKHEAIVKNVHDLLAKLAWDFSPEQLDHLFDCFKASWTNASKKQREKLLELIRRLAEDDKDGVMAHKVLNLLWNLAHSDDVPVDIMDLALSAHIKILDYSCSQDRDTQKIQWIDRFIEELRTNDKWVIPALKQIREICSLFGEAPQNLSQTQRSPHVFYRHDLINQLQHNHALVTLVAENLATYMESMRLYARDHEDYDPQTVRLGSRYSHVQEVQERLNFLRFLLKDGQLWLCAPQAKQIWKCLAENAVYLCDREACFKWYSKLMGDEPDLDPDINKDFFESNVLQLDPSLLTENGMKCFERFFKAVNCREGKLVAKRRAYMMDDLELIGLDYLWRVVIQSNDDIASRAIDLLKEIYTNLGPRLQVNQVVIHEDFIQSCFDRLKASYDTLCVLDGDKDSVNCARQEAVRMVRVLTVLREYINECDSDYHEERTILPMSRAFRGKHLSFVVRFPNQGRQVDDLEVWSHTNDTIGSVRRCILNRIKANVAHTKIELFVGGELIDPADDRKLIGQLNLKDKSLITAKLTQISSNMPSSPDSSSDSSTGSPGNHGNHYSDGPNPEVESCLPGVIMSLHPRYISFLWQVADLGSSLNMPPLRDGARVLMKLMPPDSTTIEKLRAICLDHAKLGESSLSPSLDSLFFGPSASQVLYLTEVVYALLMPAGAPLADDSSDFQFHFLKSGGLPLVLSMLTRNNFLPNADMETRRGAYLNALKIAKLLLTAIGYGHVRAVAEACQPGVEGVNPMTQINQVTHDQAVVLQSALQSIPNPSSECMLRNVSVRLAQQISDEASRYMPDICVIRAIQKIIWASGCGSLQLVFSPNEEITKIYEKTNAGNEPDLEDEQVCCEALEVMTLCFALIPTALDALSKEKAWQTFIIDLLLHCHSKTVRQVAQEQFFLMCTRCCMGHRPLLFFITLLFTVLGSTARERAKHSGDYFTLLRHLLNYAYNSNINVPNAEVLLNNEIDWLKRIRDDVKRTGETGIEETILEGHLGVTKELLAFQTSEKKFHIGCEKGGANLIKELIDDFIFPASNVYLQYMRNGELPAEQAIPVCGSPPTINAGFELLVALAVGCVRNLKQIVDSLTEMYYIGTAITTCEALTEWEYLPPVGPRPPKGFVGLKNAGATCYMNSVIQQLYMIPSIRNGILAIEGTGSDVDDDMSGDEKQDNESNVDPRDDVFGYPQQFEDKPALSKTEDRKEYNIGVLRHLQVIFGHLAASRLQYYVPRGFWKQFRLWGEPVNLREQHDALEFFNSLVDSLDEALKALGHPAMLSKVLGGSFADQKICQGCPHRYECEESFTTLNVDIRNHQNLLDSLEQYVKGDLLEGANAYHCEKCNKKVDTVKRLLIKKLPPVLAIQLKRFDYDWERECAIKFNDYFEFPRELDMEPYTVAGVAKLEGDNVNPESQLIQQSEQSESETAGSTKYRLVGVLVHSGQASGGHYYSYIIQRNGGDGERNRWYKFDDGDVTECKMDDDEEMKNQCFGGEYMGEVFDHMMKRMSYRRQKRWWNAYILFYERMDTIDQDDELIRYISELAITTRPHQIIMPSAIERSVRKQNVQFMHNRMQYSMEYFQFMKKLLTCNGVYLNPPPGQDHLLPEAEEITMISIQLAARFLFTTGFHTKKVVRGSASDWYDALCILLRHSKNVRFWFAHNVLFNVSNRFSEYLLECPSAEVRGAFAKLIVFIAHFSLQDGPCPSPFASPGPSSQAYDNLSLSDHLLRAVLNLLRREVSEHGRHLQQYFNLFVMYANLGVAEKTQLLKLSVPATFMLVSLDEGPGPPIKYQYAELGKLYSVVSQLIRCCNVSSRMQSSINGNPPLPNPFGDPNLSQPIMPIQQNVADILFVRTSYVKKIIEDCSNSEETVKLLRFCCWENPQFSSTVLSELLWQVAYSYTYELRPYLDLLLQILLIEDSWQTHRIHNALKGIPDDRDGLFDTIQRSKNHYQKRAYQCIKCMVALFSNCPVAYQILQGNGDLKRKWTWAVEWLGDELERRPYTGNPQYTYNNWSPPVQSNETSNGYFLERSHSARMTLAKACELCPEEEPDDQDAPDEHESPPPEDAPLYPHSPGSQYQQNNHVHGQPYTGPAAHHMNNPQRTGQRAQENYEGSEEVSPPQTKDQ

In the case of `O=C(CCl)N1CCOC(c2cccc(F)c2)C1` (centres undefined), the “log2 ratio of Biotin-Ahx-Ub-VS probe labelling” value (“log2 ratio” below) (USP9X) is reported as -0.504, the “log2 ratio” value (UniProt O00487) is reported as 0.15 and the “log2 ratio” value (UniProt O00507) is reported as 0.244. The “log2 ratio” value (UniProt P51784) was -0.328, the “log2 ratio” value (UniProt Q5T2D3) was -0.182 and the “log2 ratio” value (UniProt Q8TE49) was -1.26 (active). For the same compound, the “log2 ratio” value (UniProt Q9P2H5) was -0.416, the “log2 ratio” value (UniProt Q9UGI0) was -1.44 (active) and the “log2 ratio” value (YOD1) was -0.0782.
